Drawing on PubChem BioAssay (NCATS), this text covers Potency for six molecules.

Records with an inconclusive call do not appear. The source made the active and inactive calls. Unless noted, calls come from the whole dose curve; as a rule, active = well fitted inhibition curve with a large enough effect; inconclusive = small, poorly fitted or top-dose-only effect; inactive = flat fitted curve, though single readings scatter.

Test [1] is described as follows: S16 Schwann cell PMP22 intronic element beta-lactamase assay (AID 624044; calls by dose curve; note: nearly all actives have a fitted effect of over 15% in size). The conditions noted are these: S16 rat Schwann cells, PMP22 element beta-lactamase FRET, 24 h; ratio activity, negative = inhibition: at 38.3 µM (top of the series). In short, it runs like this: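 Rat S16 Schwann cells with beta-Lac driven by a PMP22 intronic element, compound-treated 24 h at 37 °C. LiveBLAzer FRET B/G read: 460 nm normalized to potassium clavulanate vs DMSO; 535 nm FRET as viability; concentration-effect curves classified.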

The test system of a further test is AA1029. The test can be described thus: qHTS profiling for inhibitors of Plasmodium falciparum proliferation (AID 504749). Note: nearly all actives have a fitted effect of over 60% in size. The conditions noted are these: P. falciparum in erythrocytes, SYBR Green DNA, 72 h; series mostly up to 28.7 µM. The essentials:
(§1)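 Three-day growth assay of blood-stage parasites in erythrocytes (0.3% parasitemia, 2.5% hematocrit) at 37 C, 5% CO2, quantified by SYBR Green DNA staining after overnight detergent lysis.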
Background: In qHTS, concentration-response curves come from the screen itself.

A further test has as its system AS120. Described as above. The following applies: P. falciparum in erythrocytes, SYBR Green DNA, 72 h; series mostly up to 28.7 µM. The essentials:
as §1

Another test deals with ATS189. The description is as above. The conditions noted are these: P. falciparum in erythrocytes, SYBR Green DNA, 72 h; series mostly up to 28.7 µM. In short, it runs like this: as §1
The subject of another test is C2A. Described as above. The following applies: P. falciparum in erythrocytes, SYBR Green DNA, 72 h; series mostly up to 28.7 µM. The essentials: as §1
A further test concerns CP194. Described as above. The following applies: P. falciparum in erythrocytes, SYBR Green DNA, 72 h; series mostly up to 28.7 µM. The essentials:
as §1

The next test concerns CP201. The test is described as above. The following applies: P. falciparum in erythrocytes, SYBR Green DNA, 72 h; series mostly up to 28.7 µM. In short, it runs like this: as §1
A further test has as its system CP217. The test is described as above. The conditions noted are these: P. falciparum in erythrocytes, SYBR Green DNA, 72 h; series mostly up to 28.7 µM. The essentials: as §1
The next test relates to CP237. The description is as above. The conditions noted are these: P. falciparum in erythrocytes, SYBR Green DNA, 72 h; series mostly up to 28.7 µM. In short, it runs like this:
as §1

The next test deals with CP250. The description is as above. The following applies: P. falciparum in erythrocytes, SYBR Green DNA, 72 h; series mostly up to 28.7 µM. The essentials:
as §1

In another test the test system is CP256. Described as above. The conditions noted are these: P. falciparum in erythrocytes, SYBR Green DNA, 72 h; series mostly up to 28.7 µM. In short, it runs like this: as §1
For another test, the system named is CP268. Described as above. The conditions noted are these: P. falciparum in erythrocytes, SYBR Green DNA, 72 h; series mostly up to 28.7 µM. In short, it runs like this:
as §1

The subject of a further test is CP297. The description is as above. The conditions noted are these: P. falciparum in erythrocytes, SYBR Green DNA, 72 h; series mostly up to 28.7 µM. In short, it runs like this: as §1
The test system of the next test is CP305. Described as above. The conditions noted are these: P. falciparum in erythrocytes, SYBR Green DNA, 72 h; series mostly up to 28.7 µM. In short, it runs like this: as §1
The test system of a further test is CP325. The test is described as above. The following applies: P. falciparum in erythrocytes, SYBR Green DNA, 72 h; series mostly up to 28.7 µM. In short, it runs like this: as §1
The subject of a further test is HB3. The description is as above. The following applies: P. falciparum in erythrocytes, SYBR Green DNA, 72 h; series mostly up to 28.7 µM. The essentials: as §1
A further test relates to PC15. The description is as above. The conditions noted are these: P. falciparum in erythrocytes, SYBR Green DNA, 72 h; series mostly up to 28.7 µM. In short, it runs like this: as §1
The next test has as its system PC49. The test is described as above. The following applies: P. falciparum in erythrocytes, SYBR Green DNA, 72 h; series mostly up to 28.7 µM. The essentials: as §1
In the next test the test system is TAB109. The description is as above. The following applies: P. falciparum in erythrocytes, SYBR Green DNA, 72 h; series mostly up to 28.7 µM. The essentials: as §1
The test system of another test is CP203. Described as above. The following applies: P. falciparum in erythrocytes, SYBR Green DNA, 72 h; series mostly up to 28.7 µM. In short, it runs like this: as §1
Potency is the fitted concentration of half-maximal effect.

Take `C[C@@H]1CCN(C(=O)[C@H](CCCNC(=N)N)NS(=O)(=O)c2cccc3c2NC[C@H](C)C3)[C@@H](C(=O)O)C1`: the Potency result (in [1]; with AA1029; with AS120; in the test on ATS189; in the test on C2A; with CP194) was “inactive” throughout. Further, the Potency result with CP201, with CP217, with CP237, in the test on CP250, in the test on CP256 and in the test on CP268 was “inactive” each time. The Potency entry in the test with CP297, with CP305, with CP325, with HB3, with PC15 and with PC49 was “inactive” throughout. Moreover, the Potency entry with TAB109 was “inactive”.

For `C=C1NC(=O)c2cc(CN(C)c3ccc(C(=O)N[C@@H](CCC(=O)O)C(=O)O)s3)ccc2N1`, the Potency in test [1] was 0.0079 µM (active). Besides, the Potency entry in the test with AA1029, in the test on AS120, in the test with ATS189, with C2A, with CP194 and in the test with CP201 was “inactive” throughout. Moreover, the Potency result with CP203, with CP217, with CP250, in the test on CP256, in the test with CP268 and in the test with CP305 was “inactive” each time. The Potency entry in the test with CP325, with HB3, in the test with PC15, in the test with PC49 and in the test on TAB109 was “inactive” each time.

Consider `CCC(=O)O[C@]1(C(=O)CCl)[C@@H](C)CC2C3C[C@H](F)C4=CC(=O)C=CC4(C)[C@@]3(F)C(O)CC21C` (some centres not stated), for which the Potency entry in [1] was “inactive”. Besides, the Potency in the test on AA1029 is 8.91 µM (active); in the test with AS120 it was 7.94 µM (active); in the test on ATS189, 10 µM (active); with C2A, 12.6 µM (active); in the test on CP194, 15.1 µM (active); in the test with CP217, 7.94 µM (active). The Potency in the test on CP237 is 3.55 µM (active); in the test with CP250, 12.6 µM (active); in the test on CP256, 11.2 µM (active); in the test with CP268, 12 µM (active); in the test with CP297, 10.7 µM (active); in the test on CP305, 12 µM (active). Also, the Potency is 16.9 µM (active) with CP325, 12.6 µM (active) in the test with HB3, 8.91 µM (active) with PC15 and 5.01 µM (active) in the test on TAB109.

Regarding `N#C/C(=C1/SCC(c2ccccc2Cl)S1)n1ccnc1` (configuration not stated), the Potency entry (in [1]; with AA1029; in the test with ATS189; in the test with C2A; in the test with CP194; in the test with CP201) was “inactive” throughout. Also, the Potency result in the test on CP203, in the test on CP217, in the test with CP237, in the test on CP250, in the test on CP256 and in the test with CP268 was “inactive” in each case. The Potency entry in the test with CP305, with CP325, with HB3, in the test with PC15, in the test with PC49 and with TAB109 was “inactive” in each case.

As to `CCOC(=O)C(CCc1ccccc1)NC(C)C(=O)N1Cc2cc(OC)c(OC)cc2CC1C(=O)O` (configuration not stated), the Potency result (in [1]; with ATS189; with CP201; with CP203; in the test with CP237; in the test with CP250) was “inactive” throughout. In addition, the Potency result in the test with CP256, with CP268, in the test with CP305, with CP325 and in the test on TAB109 was “inactive” throughout. For the same molecule, the Potency is 5.01 µM (active) with AS120, 10.7 µM (active) in the test on CP297, 10 µM (active) in the test on PC15 and 11.2 µM (active) in the test with PC49.

`O=C(O)Cc1sc(-c2ccc(Cl)cc2)nc1-c1ccccc1`: the Potency result (in test [1]; in the test with AA1029; in the test with AS120; in the test with ATS189; in the test on C2A; in the test with CP194) was “inactive” each time. Further, the Potency result in the test with CP201, with CP203, in the test with CP217, in the test with CP237, in the test with CP250 and in the test on CP256 was “inactive” throughout. Further, the Potency result with CP268, in the test on CP297, in the test with CP305, with CP325, in the test with HB3 and in the test on PC15 was “inactive” in each case. In addition, the Potency entry in the test on PC49 and with TAB109 was “inactive” throughout.
